Test in all cases: Cytotoxic Profiling of Annotated Libraries Using Quantitative High-Throughput Screening (AID 1296008); note: nearly all actives have a fitted effect of over 60% in size
Conditions in all cases: Five cell lines viability, CellTiter-Glo ATP luminescence, 48-72 h; max response: stronger effect = lower value
For orientation: Cellular ATP, detected with luciferase, serves as a proxy for viable cell number.

The subject of experiment [1] is CRL-7250. The method, boiled down:
(§1)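 Cells exposed to compounds for 48 or 72 hr at 37 degrees Celsius. Viability read as ATP-coupled luminescence with CellTiter-Glo after 10 min at room temperature.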

Experiment [2] deals with HEK293. The method, boiled down:
as §1

The test system of experiment [3] is HaCat. The method, boiled down:
as §1

Experiment [4] concerns KB-3-1. In outline: as §1
Experiment [5] deals with NIH3T3. The method, boiled down:
as §1

This note sets out measurements from PubChem BioAssay (NCATS).

Records with an inconclusive call do not appear. Values without a mark were called inactive. The source made the active and inactive calls. Calls come from the whole dose curve; as a rule, active = well fitted inhibition curve with a large enough effect; inconclusive = small, poorly fitted or top-dose-only effect; inactive = flat fitted curve, though single readings scatter.
% is set by controls: 0 for no effect and ±100 for the full control effect; potency is the fitted concentration of half-maximal effect.

As to `Cc1ncc([N+](=O)[O-])n1C[C@H](O)CN1CCOCC1`, the outcome in experiment [1], in experiment [3] and in experiment [4] was inactive. The max response in experiment [2] was 2.87%; in experiment [5], -3.55%.
Turning to `C/C(=C\CO)CC/C=C(\C)C(=O)O[C@@H]1O[C@H](CO)[C@@H](O)[C@H](O)[C@H]1O`, the max response is -4.11% in experiment [1], 1.04% in experiment [2] and 1.84% in experiment [5]. In addition, the call in experiment [3] and in experiment [4] was inactive.
`C=CC(C)(C)C12Nc3c(ccc4c3OC(C)(C)C=C4)C1(O)CC1C(=O)N3CCCC3C(=O)N12` (stereo not given): the max response in experiment [1] was 0.0002%; in experiment [2], -7.42%. Moreover, the result in experiment [3], in experiment [4] and in experiment [5] was inactive.
`CC(=O)OC1C(C)C2C(OC3OC(CO)C(O)C(O)C3O)OC=C(C(=O)O)C2C1OC(=O)c1ccccc1` (stereo not given): the compound was called inactive in experiment [1], in experiment [4] and in experiment [5]. The max response is 1.6% in experiment [2] and -7.28% in experiment [3].
As to `COc1cc(O)cc(O[C@@H]2O[C@H](CO)[C@@H](O[C@@H]3OC[C@](O)(CO)[C@H]3O)[C@H](O)[C@H]2O)c1OC`, the max response in experiment [1] is 2.5%; in experiment [2], -4.25%; in experiment [5] it was 2.33%. Moreover, the compound was called inactive in experiment [3] and in experiment [4].
Regarding `CC(C)c1c(NC(=O)Nc2ccc(Cl)cc2)c(=O)n(-c2ccccc2)n1C`, the max response in experiment [1] is -6%; in experiment [2], -5.54%; in experiment [4], -6.5%; in experiment [5], -1.6%. Moreover, the call in experiment [3] was inactive.
In the case of `COC(=O)C1=CO[C@@H](O[C@@H]2O[C@H](CO)[C@@H](O)[C@H](O)[C@H]2O)C2C1CC(O)C2C` (stereo not given in full), the max response in experiment [1] was -13.7%; in experiment [2], 0.336%; in experiment [5], -5.32%. The result in experiment [3] and in experiment [4] was inactive.
Consider `C=CCc1ccc(O[C@@H]2O[C@H](CO)[C@@H](O)[C@H](O)[C@H]2O)c(O[C@@H]2O[C@H](CO)[C@@H](O)[C@H](O)[C@H]2O)c1`, for which the values for the max response in experiment [1] and in experiment [2] were -3.11% and -0.299%, respectively. Besides, the result in experiment [3], in experiment [4] and in experiment [5] was inactive.
Turning to `OC[C@H]1O[C@@H](OC[C@H]2O[C@@H](OCc3ccccc3)[C@H](O)[C@@H](O)[C@@H]2O)[C@H](O)[C@@H](O)[C@@H]1O`, the outcome in experiment [1], in experiment [3] and in experiment [4] was inactive. In addition, the figures for the max response in experiment [2] and in experiment [5] were -4.26% and -6.32%, respectively.
Take `C/C=C(\C)C(=O)OC[C@H]1O[C@@H](O[C@H]2[C@@H](O[C@H]3O[C@H](COC(=O)/C(C)=C/C)[C@@H](O)[C@H](O)[C@H]3O[C@@H]3O[C@H](COC(=O)/C(C)=C/C)[C@@H](O)[C@H](OC(=O)/C(C)=C/C)[C@H]3O)O[C@H](COC(=O)/C(C)=C/C)[C@@H](O)[C@@H]2O)[C@H](O)[C@@H](O)[C@@H]1O`: the max response in experiment [1] is -1.79%; in experiment [2] it was -2.95%; in experiment [3] it was -1.65%; in experiment [4], 7.25%. The compound was called inactive in experiment [5].
For the compound `COc1cn(-c2ccc(-n3cccn3)cc2F)nc(-c2ccnn2-c2ccccc2)c1=O`, the max response is 1.34% in experiment [1], -9.47% in experiment [2], -2.34% in experiment [3] and 7.34% in experiment [4]. Moreover, the compound was classed as inactive in experiment [5].
Taken in the same sequence, the figures for `CCN=C1N[C@@H]2[C@@H](O)[C@H](O)[C@@H](CO)O[C@@H]2S1` were 3.4%, -6.92%, 2.86%, 6.7% and “inactive”.
For `CC1=C(C(=O)OC2OC(COC3OC(CO)C(O)C(O)C3O)C(O)C(O)C2O)C(C)(C)CCC1` (stereo not given), the figures for the max response in experiment [1], in experiment [2] and in experiment [5] were -6.15%, 1.47% and 0.403%, respectively. The compound was classed as inactive in experiment [3] and in experiment [4].
For the compound `CC[C@H](C)[C@H](NC(=O)[C@H](Cc1ccc(O)cc1)NC(=O)[C@@H](N)C(C)C)C(=O)N[C@@H](Cc1cnc[nH]1)C(=O)N1CCC[C@H]1C(=O)N[C@@H](Cc1ccccc1)C(=O)O`, the compound was called inactive in experiment [1], in experiment [3], in experiment [4] and in experiment [5]. Also, the max response in experiment [2] was 0.716%.
In the case of `COc1c(C)c(OCC=C(C)C)cc2c1COC2=O`, the max response in experiment [1] was -4.58%; in experiment [2], 3.79%; in experiment [4] it was 4.15%; in experiment [5] it was 2.66%. Further, the call in experiment [3] was inactive.
Turning to `CCOC(=O)COc1ccc2c(c1)C[C@@H](NC[C@H](O)c1cccc(Cl)c1)CC2`, the outcome in experiment [1] and in experiment [3] was inactive. Moreover, the max response in experiment [2] was 4.31%; in experiment [4], 7.38%; in experiment [5], 1.73%.
`COC(=O)C1=CO[C@@H](O[C@@H]2O[C@H](CO)[C@@H](O)[C@H](O)[C@H]2O)[C@@H]2[C@@H](CO)[C@@H](O)C(O)[C@H]12` (stereo not given in full): the compound was called inactive in experiment [1], in experiment [3] and in experiment [4]. Besides, the max response in experiment [2] was -5.81%; in experiment [5], 1.79%.
As to `O=[N+]([O-])c1cc(Cl)ccc1S(=O)(=O)N1CCN(Cc2ccccc2)CC1`, the results for the max response in experiment [1], in experiment [2] and in experiment [4] were -3.5%, -21.3% and -13.2%, respectively. Further, the compound was called inactive in experiment [3] and in experiment [5].
Regarding `C=C(C)[C@@H]1CC[C@]2(C(=O)O)CC[C@]3(C)[C@H](CCC4[C@@]5(C)CCC(=O)C(C)(C)C5C(O)C[C@]43C)C12` (stereo not given in full), the max response in experiment [1] was -6.3%; in experiment [4] it was -20.6%; in experiment [5] it was -1.28%. The Potency in experiment [2] is 4.47 µM (active). Besides, the result in experiment [3] was inactive.
